# Measurements: the supplement of paper PMC10338343
# ± gives the standard deviation.
# Legend:
# [1] = tested on: MILI (PIWIL2) piRISC loaded with piRNA #1 (26 nt); assay: pre-steady-state target cleavage rate (min^-1); guide: piRNA #1 5'p-UGAGGUAGUAGGUUGUAUAGUAUCCA; higher = faster piRNA-guided slicing of the target; conditions: auxiliary factor: 500 nM mouse GTSF1
# How it was run: (§1)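 Active affinity-purified piRISC (1 nM) loaded with one synthetic guide was mixed with a transcribed, DNA-blocked target RNA library (0.1 nM), with or without 500 nM GTSF1 partner protein, in HEPES–potassium acetate buffer at 33 °C for 0–8 or 0–960 min. Uncleaved targets were sequenced, normalised to depth and to weakly complementary targets, and pooled across three trials, with k3 capped at 0.0001 min^-1. The pre-steady-state cleavage rate was determined with a burst-and-steady-state fit.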
# [2] = tested on: EfPiwi piRISC loaded with piRNA #1 (26 nt); assay: pre-steady-state target cleavage rate (min^-1); auxiliary factor: 500 nM Ephydatia muelleri Gtsf1; guide: piRNA #1 5'p-UGAGGUAGUAGGUUGUAUAGUAUCCA; MIWI and MILI are mouse PIWI proteins and EfPiwi is from a freshwater sponge; tags in brackets are library labels; higher = faster piRNA-guided slicing of the target
# How it was run: as §1
Sequence,pre-steady-state target cleavage rate [1],pre-steady-state target cleavage rate [2]
GGAGACGAUACUAUCCAACCUACUACCUCA,0.175 ± 0.016,0.00717 ± 0.0028
GGAGAGGAUACUAUACAACCUACGACCUCA,0.1 ± 0.013,0.00309 ± 0.0016
GGAGAGGAUACUAUACAACCUACUAGCACA,0.00642 ± 0.0042,0.00322 ± 0.0016
